Drawing on ChEMBL document CHEMBL3988442, “University of Dundee, Small-Polar-MMV Screening Library” (2021), this text covers Percent Effect for ten molecules.

The structures appear in SMILES notation. For some assays here: Measured potencies and affinities stand elsewhere.

Set-up in all cases: scale not given: direction of the effect not stated beside the values
Test [1] addresses Protein translocase subunit SecA (Escherichia coli (strain K12)) (UniProt P10408). As to the kind of experiment: Assay to Identify E. coli SecA ATPase Inhibitors. The test is classed as functional. To be noted: 30 µM.
Test [2] addresses T1, Ubiquitin-activating enzyme e1, putative (Leishmania donovani (strain BPK282A1)) (UniProt E9BSI1).
T1 sequence (whole entry): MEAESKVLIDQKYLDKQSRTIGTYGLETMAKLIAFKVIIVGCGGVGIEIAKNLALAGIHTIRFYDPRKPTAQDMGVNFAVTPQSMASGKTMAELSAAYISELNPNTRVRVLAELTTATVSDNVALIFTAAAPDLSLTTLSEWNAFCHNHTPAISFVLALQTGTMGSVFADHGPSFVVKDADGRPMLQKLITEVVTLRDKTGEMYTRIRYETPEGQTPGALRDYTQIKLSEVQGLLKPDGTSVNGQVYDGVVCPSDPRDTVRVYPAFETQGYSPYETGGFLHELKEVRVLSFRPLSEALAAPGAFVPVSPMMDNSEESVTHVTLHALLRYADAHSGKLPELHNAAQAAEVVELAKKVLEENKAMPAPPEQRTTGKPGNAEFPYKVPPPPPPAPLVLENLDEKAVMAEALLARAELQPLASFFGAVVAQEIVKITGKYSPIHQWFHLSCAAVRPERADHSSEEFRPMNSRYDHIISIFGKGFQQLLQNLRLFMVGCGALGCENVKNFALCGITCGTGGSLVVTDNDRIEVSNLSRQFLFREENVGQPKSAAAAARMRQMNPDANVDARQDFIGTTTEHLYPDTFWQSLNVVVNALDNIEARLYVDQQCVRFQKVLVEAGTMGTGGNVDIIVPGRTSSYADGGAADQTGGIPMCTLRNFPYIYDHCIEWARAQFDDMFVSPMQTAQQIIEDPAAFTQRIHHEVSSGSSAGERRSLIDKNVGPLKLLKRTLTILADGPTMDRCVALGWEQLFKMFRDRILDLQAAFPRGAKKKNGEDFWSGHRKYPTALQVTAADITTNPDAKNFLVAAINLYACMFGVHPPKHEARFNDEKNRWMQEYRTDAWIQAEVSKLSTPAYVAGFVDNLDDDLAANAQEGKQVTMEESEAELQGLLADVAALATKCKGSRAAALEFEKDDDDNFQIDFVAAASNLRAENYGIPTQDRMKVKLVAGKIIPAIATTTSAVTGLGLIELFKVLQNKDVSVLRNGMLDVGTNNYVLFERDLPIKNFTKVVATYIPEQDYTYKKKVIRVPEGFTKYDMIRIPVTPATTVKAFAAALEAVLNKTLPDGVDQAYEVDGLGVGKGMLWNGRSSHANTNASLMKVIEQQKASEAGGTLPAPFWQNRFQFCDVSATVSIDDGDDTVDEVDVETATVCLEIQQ
As to the kind of experiment: Leishmania donovani Ubiquitin Activating Enzyme (LdE1). Type of test: functional. The following applies: 30 µM.

Test [3] addresses AMP-activated protein kinase, AMPK (Homo sapiens) (UniProt P54646+O43741+P54619+Q9UGJ0+Q9Y478+Q13131+Q9UGI9). Kind of test: AMP-dependent Kinase enzyme assay. An in vitro enzyme assay that detects ADP turnover that is directly proportional to AMPK activity. This uses naive AMPK that is activated during the assay with MK-8722. The following applies: 30 µM. Type of test: functional.

Test [4] deals with Sialic acid-binding Ig-like lectin 9 (Homo sapiens) (UniProt Q9Y336). Kind of test: Hs-Siglec9 ALPHAscreen SOP 20170721. The following applies: 10 µM.
A further test relates to Trypanosoma cruzi. As to the kind of experiment: Trypanosoma cruzi phosphomannomutase and mannose-1-phosphate guanylyltransferase assay. The following applies: 10 µM. Type of test: functional.
The target in test [5] is T2, Arginase-2, mitochondrial (Homo sapiens) (UniProt P78540).
T2 sequence (whole entry): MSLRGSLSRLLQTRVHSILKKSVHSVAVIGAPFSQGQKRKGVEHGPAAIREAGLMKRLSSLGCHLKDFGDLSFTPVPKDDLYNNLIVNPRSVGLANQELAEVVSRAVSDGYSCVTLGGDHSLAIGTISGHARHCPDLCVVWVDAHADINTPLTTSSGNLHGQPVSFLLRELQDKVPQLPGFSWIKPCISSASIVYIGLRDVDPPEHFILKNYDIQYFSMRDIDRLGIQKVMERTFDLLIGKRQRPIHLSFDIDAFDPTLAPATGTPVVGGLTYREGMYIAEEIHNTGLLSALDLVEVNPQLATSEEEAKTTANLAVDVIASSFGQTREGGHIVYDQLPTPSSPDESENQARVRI
Kind of test: in vitro enzyme assay to detect the production of urea directly proportional to the activity of Arginase II. Also: in the data most compounds retested in dose-response had high values. The test is classed as functional. To be noted: 33.3 µM.

Test [6] addresses T3, Proteasome subunit beta (Trypanosoma cruzi) (UniProt O96673).
T3 sequence (whole entry): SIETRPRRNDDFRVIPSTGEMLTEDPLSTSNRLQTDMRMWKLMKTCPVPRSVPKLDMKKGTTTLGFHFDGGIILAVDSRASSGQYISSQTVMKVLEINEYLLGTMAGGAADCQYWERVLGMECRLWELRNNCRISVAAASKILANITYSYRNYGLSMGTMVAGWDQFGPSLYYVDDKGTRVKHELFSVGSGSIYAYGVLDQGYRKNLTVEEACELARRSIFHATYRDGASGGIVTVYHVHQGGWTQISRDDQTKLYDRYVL
Kind of test: Trypanosoma cruzi proteasome chymotrypsin-like activity (TcProtChymo) assay. Also: in the data most compounds retested in dose-response had high values. The test is classed as functional. To be noted: 9.37 µM.

A further test is filed under the species Homo sapiens. Kind of test: To identify inhibition of the IFN signalling (Jak-Stat) pathway via expression of an eGFP reporter gene under the control of an IFN-stimulated response element (ISRE) containing MxA promoter. Type of test: functional. To be noted: 30 µM. (A reporter such as luciferase makes a cellular process visible.)
Test [7] has as its target T4, Tyrosyl-tRNA synthetase, putative (Trypanosoma cruzi (strain CL Brener)) (UniProt Q4DSP6).
T4 sequence (whole entry): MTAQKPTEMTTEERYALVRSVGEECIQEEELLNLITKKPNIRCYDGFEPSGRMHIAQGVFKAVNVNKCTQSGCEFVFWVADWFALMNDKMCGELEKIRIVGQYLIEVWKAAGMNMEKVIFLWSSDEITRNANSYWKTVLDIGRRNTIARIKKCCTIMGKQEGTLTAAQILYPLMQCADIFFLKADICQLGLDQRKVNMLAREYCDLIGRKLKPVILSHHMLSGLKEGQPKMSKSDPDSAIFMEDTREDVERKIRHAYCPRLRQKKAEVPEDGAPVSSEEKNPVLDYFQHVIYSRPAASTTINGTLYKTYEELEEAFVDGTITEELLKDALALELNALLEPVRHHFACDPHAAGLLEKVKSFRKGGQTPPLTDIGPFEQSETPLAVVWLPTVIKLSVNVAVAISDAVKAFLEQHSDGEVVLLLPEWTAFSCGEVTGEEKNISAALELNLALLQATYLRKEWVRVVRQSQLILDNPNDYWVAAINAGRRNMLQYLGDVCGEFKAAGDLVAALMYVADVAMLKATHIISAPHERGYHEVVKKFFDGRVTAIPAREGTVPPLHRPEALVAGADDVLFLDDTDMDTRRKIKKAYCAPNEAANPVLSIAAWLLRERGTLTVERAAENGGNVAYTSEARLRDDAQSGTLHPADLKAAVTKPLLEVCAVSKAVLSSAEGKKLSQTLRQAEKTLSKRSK
Kind of test: Trypanosoma cruzi tyrosyl tRNA synthetase (TcYRS) _High Tyrosine SOP. Also: in the data most compounds retested in dose-response had high values. The test is classed as functional. The following applies: 30 µM.

In test [8] the target is T4, Tyrosyl-tRNA synthetase, putative (Trypanosoma cruzi (strain CL Brener)). As to the kind of experiment: Trypanosoma cruzi tyrosyl tRNA synthetase (TcYRS) SOP. The test is classed as functional. The following applies: 30 µM.
Test [9] addresses Chromo domain-containing protein 1 (Saccharomyces cerevisiae (strain ATCC 204508 / S288c) (Baker's yeast)) (UniProt P32657). Kind of test: ScCHD-1 Enzyme Inhibition Assay. Also: in the data most compounds retested in dose-response had high values. Type of test: functional. To be noted: 30 µM.

Chain of Protein translocase subunit SecA (Escherichia coli (strain K12)) (P10408 whole entry): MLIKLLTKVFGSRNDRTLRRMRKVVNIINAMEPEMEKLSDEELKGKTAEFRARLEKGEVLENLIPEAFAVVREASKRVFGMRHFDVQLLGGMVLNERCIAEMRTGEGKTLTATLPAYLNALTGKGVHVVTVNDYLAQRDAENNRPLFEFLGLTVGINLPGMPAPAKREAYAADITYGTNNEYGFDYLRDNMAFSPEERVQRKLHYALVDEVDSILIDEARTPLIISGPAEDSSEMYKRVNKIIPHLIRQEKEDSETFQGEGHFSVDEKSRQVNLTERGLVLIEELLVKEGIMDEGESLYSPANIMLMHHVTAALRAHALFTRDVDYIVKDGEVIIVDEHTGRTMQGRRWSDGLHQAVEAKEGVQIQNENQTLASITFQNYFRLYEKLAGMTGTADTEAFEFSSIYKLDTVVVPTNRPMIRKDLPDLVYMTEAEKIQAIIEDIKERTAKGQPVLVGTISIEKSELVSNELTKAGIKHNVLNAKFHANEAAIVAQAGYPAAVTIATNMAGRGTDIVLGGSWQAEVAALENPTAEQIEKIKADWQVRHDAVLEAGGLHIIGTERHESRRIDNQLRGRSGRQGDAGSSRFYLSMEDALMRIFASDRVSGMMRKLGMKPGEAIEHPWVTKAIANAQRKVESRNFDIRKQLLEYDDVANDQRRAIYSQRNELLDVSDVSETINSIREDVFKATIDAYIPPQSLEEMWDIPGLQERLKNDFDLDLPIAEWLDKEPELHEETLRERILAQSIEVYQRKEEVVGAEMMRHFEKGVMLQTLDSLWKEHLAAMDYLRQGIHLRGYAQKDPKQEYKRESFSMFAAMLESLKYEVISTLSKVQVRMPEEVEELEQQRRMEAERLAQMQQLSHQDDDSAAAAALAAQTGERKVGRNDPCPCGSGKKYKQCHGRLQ
Chain of Chromo domain-containing protein 1 (Saccharomyces cerevisiae (strain ATCC 204508 / S288c) (Baker's yeast)) (P32657 whole entry, the tested form may be a part): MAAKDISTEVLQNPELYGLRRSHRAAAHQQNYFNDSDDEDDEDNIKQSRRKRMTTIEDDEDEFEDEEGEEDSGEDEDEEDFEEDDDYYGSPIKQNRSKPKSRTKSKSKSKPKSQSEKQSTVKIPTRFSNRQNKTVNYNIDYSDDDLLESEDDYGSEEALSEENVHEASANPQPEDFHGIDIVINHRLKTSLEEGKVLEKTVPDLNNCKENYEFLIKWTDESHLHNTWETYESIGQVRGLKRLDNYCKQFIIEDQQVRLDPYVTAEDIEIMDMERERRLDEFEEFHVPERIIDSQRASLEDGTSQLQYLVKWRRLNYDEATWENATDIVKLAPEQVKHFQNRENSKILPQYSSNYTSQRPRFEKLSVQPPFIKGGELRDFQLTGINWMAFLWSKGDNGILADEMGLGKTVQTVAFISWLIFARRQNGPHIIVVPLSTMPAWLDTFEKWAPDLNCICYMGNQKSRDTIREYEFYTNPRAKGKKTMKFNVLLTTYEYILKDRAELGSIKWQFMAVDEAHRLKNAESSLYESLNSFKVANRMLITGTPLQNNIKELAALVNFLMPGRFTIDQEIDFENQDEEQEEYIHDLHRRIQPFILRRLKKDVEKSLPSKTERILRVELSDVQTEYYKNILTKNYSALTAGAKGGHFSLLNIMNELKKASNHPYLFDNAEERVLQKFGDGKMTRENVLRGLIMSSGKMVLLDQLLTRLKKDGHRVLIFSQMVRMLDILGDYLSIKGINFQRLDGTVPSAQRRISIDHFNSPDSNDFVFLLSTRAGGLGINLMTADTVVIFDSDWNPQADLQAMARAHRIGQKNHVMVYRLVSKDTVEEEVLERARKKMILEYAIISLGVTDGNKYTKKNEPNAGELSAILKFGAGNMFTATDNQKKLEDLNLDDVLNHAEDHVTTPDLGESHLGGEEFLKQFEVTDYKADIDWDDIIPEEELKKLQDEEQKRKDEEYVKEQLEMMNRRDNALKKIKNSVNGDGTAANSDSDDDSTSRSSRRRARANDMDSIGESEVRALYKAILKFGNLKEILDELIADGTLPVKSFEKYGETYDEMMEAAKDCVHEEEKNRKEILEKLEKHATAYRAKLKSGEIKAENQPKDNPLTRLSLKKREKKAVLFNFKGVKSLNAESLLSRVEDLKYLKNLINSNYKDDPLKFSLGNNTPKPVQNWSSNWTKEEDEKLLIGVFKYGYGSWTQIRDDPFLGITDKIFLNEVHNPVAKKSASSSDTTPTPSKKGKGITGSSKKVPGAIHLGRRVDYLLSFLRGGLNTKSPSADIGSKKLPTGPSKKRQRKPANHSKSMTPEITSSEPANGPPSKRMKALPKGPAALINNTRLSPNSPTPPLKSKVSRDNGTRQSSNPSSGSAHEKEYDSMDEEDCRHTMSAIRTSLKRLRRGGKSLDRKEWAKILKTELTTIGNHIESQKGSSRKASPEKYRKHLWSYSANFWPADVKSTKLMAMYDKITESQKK
Chain of Sialic acid-binding Ig-like lectin 9 (Homo sapiens) (Q9Y336 whole entry): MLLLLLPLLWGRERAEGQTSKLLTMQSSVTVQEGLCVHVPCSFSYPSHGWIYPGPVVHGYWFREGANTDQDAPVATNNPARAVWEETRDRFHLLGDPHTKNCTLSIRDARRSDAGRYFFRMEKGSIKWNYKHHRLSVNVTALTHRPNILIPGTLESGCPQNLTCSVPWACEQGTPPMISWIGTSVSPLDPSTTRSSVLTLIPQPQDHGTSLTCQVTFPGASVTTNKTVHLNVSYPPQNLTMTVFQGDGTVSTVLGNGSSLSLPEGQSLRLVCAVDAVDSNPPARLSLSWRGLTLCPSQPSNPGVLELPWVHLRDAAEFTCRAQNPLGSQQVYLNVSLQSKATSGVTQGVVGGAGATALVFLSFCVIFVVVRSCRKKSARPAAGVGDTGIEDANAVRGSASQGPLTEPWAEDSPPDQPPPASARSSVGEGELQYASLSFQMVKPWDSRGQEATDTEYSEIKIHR

Regarding `CC(C)Oc1ccc(CNC(=O)CC(F)(F)F)cc1F`, the Percent Effect in [1] was -5.61%; in [2] it was 10.5%; in [3] it was -1.12%; in test [4], 6.95%; in the test with Trypanosoma cruzi, -2.52%; in test [5], 1.08%. The Percent Effect in [6] was 1.78%; in the test listed under Homo sapiens, -11.2%; in [7], 4.43%; in test [8], 11.1%; in [9] it was -4.45%.
As for `Nc1cc2c(nn1)CCN(C(=O)c1cccc3c1OCCO3)C2`, the Percent Effect is 0.377% in test [1]; 2.6% in test [2]; -2.26% in test [3]; 6.77% in test [4]; 8.24% in the test with Trypanosoma cruzi; 0.356% in [5]. In addition, the Percent Effect in [6] is 4.05%; in the test filed under Homo sapiens, 10.7%; in [7] it was 5.83%; in test [8], 12.2%; in test [9], -10.5%.
With `Cc1noc(C(C)C)c1C(=O)N1CCOCC1CC(=O)c1ccco1` (stereo not given), the Percent Effect was -0.641% in test [1]; 0% in test [2]; 17.2% in [3]; -3.82% in [4]; 0.487% with Trypanosoma cruzi; 1.18% in [5]. Besides, the Percent Effect in [6] was 7.38%; in the test filed under Homo sapiens it was -20.2%; in [7], -2.13%; in test [8], -7.79%; in [9], -0.46%.
Consider `CCn1cc2c(n1)CN(Cc1nccs1)CC2COCC1CC1` (stereo not given), for which the Percent Effect in test [1] was -2.47%; in [2], 13.3%; in test [3] it was 8.82%; in test [4], 0.752%; in the test on Trypanosoma cruzi it was -0.197%; in test [5], 3.03%. In addition, the Percent Effect in [6] was 6.61%; in the test filed under Homo sapiens, 0.895%; in test [7], 6.38%; in [8] it was 11.5%; in test [9], -4.67%.
Turning to `Cc1cc(C)n(C2CCCN(C(=O)CCNS(C)(=O)=O)C2)n1` (stereo not given), the Percent Effect in [1] is 2.69%; in test [2], -6.33%; in test [3] it was -12.4%; in [4], -1.59%; in the test with Trypanosoma cruzi, -0.103%; in test [5], 7.53%. Further, the Percent Effect in [6] was 8.58%; in the test filed under Homo sapiens, 12.6%; in [7] it was 2.08%; in test [8] it was 7.59%; in [9], -22.7%.
Consider `CC(C)N1CC(C(=O)NCCOc2ccc3c(c2)OCO3)CC1=O` (stereo not given), for which the Percent Effect in test [1] is 0.716%; in test [2], 21.1%; in [3] it was -0.48%; in test [4] it was -5.15%; in the test on Trypanosoma cruzi, 3.64%; in [5], 2.16%. Moreover, the Percent Effect is 12.1% in test [6]; 4.59% in the test listed under Homo sapiens; 8.37% in [7]; 23.5% in test [8]; -9.09% in test [9].
With `O=C(c1cnoc1)N1CCC[C@]2(C[C@H](Oc3ncccc3F)CO2)C1`, the Percent Effect in test [1] was -4.36%; in test [2], -30.1%; in [3] it was -3.76%; in test [4], 25%; in the test on Trypanosoma cruzi, 9.72%; in test [5] it was -5.59%. The Percent Effect in [6] was 11.7%; in the test listed under Homo sapiens, 9.74%; in test [7], 4.17%; in [8] it was 8.64%; in [9], -3.75%.
For the molecule `COc1ncccc1NC(=O)C1CCS(=O)(=O)C1` (stereo not given), the Percent Effect was -5.85% in [1]; 20.8% in test [2]; -1.47% in test [3]; -3.58% in test [4]; -5.99% with Trypanosoma cruzi; -1.07% in test [5]. The Percent Effect in [6] was 3.21%; in the test listed under Homo sapiens, 19.2%; in test [7], 3.88%; in test [8], 12.2%; in test [9], -9.93%.
With `O=C(NS(=O)(=O)c1ccccc1Cl)c1cccc2c1OCCO2`, the Percent Effect in test [1] is -5.38%; in [2], 5.48%; in [3], -3.79%; in test [4], 16.7%; with Trypanosoma cruzi, 3.53%; in test [5] it was 8.64%. Also, the Percent Effect in [6] is 10.7%; in the test listed under Homo sapiens, 7.24%; in test [7] it was -10.8%; in test [8], -10%; in [9], 96.7%.
Turning to `O=C(NCCc1cccc(O)c1)NC1CCN(c2ccccc2)C1=O` (stereo not given), the Percent Effect in test [1] was -7.43%; in [2] it was 0%; in [3] it was 2.02%; in test [4] it was -1.23%; with Trypanosoma cruzi, -2.82%; in test [5] it was 1.04%. In addition, the Percent Effect in test [6] was 11.7%; in the test listed under Homo sapiens it was -6.77%; in test [7] it was -1.64%; in test [8] it was 1.24%; in test [9] it was -4.31%.
